Rows were chosen to be rich in hits. Some 8% of all compounds tested hit in one or more screens of this group.
SARS PLpro yeast = qHTS of Yeast-based Assay for SARS-CoV PLP. Potency, µM (titrated, usually from 32.9 µM), without a hit: at the top dose activity, positive = growth rescue, most hits filed as activators. 330,000 tested, 0.19% active. AID 485353, 2010. S. cerevisiae expressing SARS-CoV PLpro, growth rescue; calls by dose curve; also: potency is read from the fitted curve at half-maximal effect; 0% is about no effect; nearly all actives have a fitted effect of over 55% in size
HCMV inh = qHTS Assay for inhibitors of the human cytomegalovirus (HCMV); AID 1259415, 2018; HFF cells, HCMV-luciferase reporter, 72 h; active compounds read low; 410,000 tested, 4.5% active; activity change, negative = inhibition, % at 57.5 µM; in the data active = activity change below about -60%; inconclusive = no clear call, values can overlap the other calls; inactive = above about -39%; also: % is scaled to controls: 0 for no effect and ±100 for the full control effect
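Human foreskin fibroblasts infected with luciferase-reporter HCMV at MOI 1 PFU/cell, compounds at two doses. Luciferase measured 72 h post infection; normalized to buffer-only basal and Salinomycin (10uM) controls.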
FMDV inh = High Throughput Screening for Foot and Mouth Disease Virus Antivirals; FMDV antiviral cell-based qHTS; Potency, µM (series often up to 57.9 µM), for the others: at the highest dose activity change, negative = inhibition, usual class: inhibitors; 410,000 tested, 1.2% active; AID 1159524, 2015; calls by dose curve; tested in HEK293T cells; also: read-out not given here; potency is read from the fitted curve at half-maximal effect; % is scaled to controls: 0 for no effect and ±100 for the full control effect; nearly all actives have a fitted effect of over 45% in size
HCV inhibitor = qHTS Assay for Inhibitors of Hepatitis C Virus (HCV); Huh7.5.1 HCVcc-Cre infection, luciferase reporter, 44 h; AID 651820, 2012; 340,000 tested, 3.4% active; Potency, µM (titrated, usually from 41.8 µM), without a hit: at the top dose activity change, negative = inhibition, most hits filed as inhibitors; active = well fitted inhibition curve with a large enough effect; inconclusive = small, poorly fitted or top-dose-only effect, or another doubt; inactive = no such curve, though single readings can be large or run the other way; also: potency is read from the fitted curve at half-maximal effect; % is scaled to controls: 0 for no effect and ±100 for the full control effect
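1,000 cells/well; 4 h culture; + compound; + HCVcc-Cre (~0.5 moi); 44 h; luciferase substrate, RT 15 min; read 15 sec.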
MARV entry inh = qHTS for inhibitors of binding or entry into cells for Marburg Virus; Marburg virus pseudotyped entry inhibition, cell reporter; Potency, µM (titrated, usually from 37.8 µM), for inactives: top-dose activity change, negative = inhibition, hits mostly inhibitors; 300,000 tested, 1.8% active; AID 540276, 2011; calls by dose curve; tested in HEK293 cells; also: potency is read from the fitted curve at half-maximal effect; % is scaled to controls: 0 for no effect and ±100 for the full control effect
Lassa entry inh = qHTS for Inhibitors of binding or entry into cells for Lassa Virus | Lassa virus pseudotype entry inhibition, cell reporter | Potency, µM (top dose mostly 37.9 µM), for inactives: top-dose activity change, negative = inhibition, most hits filed as inhibitors | 300,000 tested, 1.2% active; calls by dose curve; tested in HEK293 cells; also: potency is read from the fitted curve at half-maximal effect; % is scaled to controls: 0 for no effect and ±100 for the full control effect; nearly all actives have a fitted effect of over 50% in size
* hit, by the source's call; u = inconclusive; x = no result given; [ ] = dose if it differs, or a comment.

SMILES	SARS PLpro yeast	HCMV inh	FMDV inh	HCV inhibitor	MARV entry inh	Lassa entry inh
O=C(NNC1=NS(=O)(=O)c2ccccc21)c1ccc([N+](=O)[O-])cc1	4%	-15	-22%	13%	u	7.9µM*
COc1cccc(/C=N/Nc2cc(N3CCOCC3)ncn2)c1O	17%	-99*	1%	u	u	u
Cc1ccccc1NS(=O)(=O)c1cccc(C(=O)Nc2cccc(C(=O)O)c2)c1	-11%	33	-11%	7%	x	x
CN1CCN(CC(=O)Nc2ccc(Oc3ccccc3)cc2)CC1	0%	u	1%	u	u	-5%
Cc1ccc(NC(=O)Cn2ncn3c(cc4ccccc43)c2=O)cc1F	x	0	-13%	-9%	u	-14%[46.1 µM]
CC1(C)C[C@@H]2C[C@@](C)(CN2C(=O)c2cc(COc3cccc(C(F)(F)F)c3)on2)C1	10%	u	-13%	10µM*	u	-30%
COC(=O)c1nn(-c2cccc(C)c2)c2nnc(Cc3ccccc3)c(=O)n12	-8%	-7	-10%	-8%	6%	u
O=C(c1ccc2c(=O)n3c(nc2c1)CCCCC3)N1CCN(c2ccccc2)CC1	1%	-16	-13%	23%	1%[46.1 µM]	-13%
C[C@]1(O)CC(=O)C=C[C@H]1Nc1ccccc1	x	u	25µM*	-14%	x	x
Cc1cc(C)c[n+](CC(=O)c2ccc(-c3ccccc3)cc2)c1	-18%	-77*	u	u	u	u
COc1ccc(C2=Nc3ccccc3NC(c3cccs3)=N2)cc1	x	-30	-2%	x	20µM*	8%[46.1 µM]
COC(=O)[C@@H](Cc1ccccc1)N(Cc1ccccc1)S(=O)(=O)N(Cc1ccccc1)[C@H](Cc1ccccc1)C(=O)OC	-2%	-96*	u	-14%[8.37 µM]	x	x
COc1ccc(CC(=O)Nc2nc(-c3ccccc3)c(C(C)=O)s2)cc1OC	-3%	u	14%	13µM*	11µM*	u
CCOC(=O)c1cc2c(=O)n3ccccc3nc2n(C)c1=NC(=O)c1c(-c2c(F)cccc2Cl)noc1C	x	u	-20%	u	u	1%
CC1CN(C(=O)c2ccc(CNS(=O)(=O)c3cccc(C(F)(F)F)c3)cc2)CC(C)O1 (stereo not drawn)	-5%	-10	-14%	u	13µM*	-30%
CN(C)S(=O)(=O)c1ccc(C(=O)Nc2nnc(-c3cccs3)o2)cc1	-1%	u	32%	u	x	x
COc1ccc2c(c1)/C(=C/c1cc(OC)c(OC)c(OC)c1)C(=O)N2	x	31	u	u	u	u
COc1ccccc1-c1nnc(SCC(=O)Nc2nc(-c3ccccc3)cs2)n1C	26%	-25	32µM*	u	23µM*	23µM*
COc1ccc(-n2nc(C(=O)NCC(=O)Nc3cc(Cl)c(OC)cc3OC)c3ccccc3c2=O)cc1	10%	16	-11%	32µM*	u	-2%
Cc1ccccc1N=C1SC(CC(=O)Nc2ccc3ccccc3c2)C(=O)N1Cc1ccccn1 (stereo not drawn)	8%	-8	u	10µM*	u	16µM*
CN(C)c1ccc(-c2nc(N3CCNCC3)c3ccccc3n2)cc1	x	x	17%	x	x	x
CC(=O)Nc1ccc(S(=O)(=O)Oc2cccc(N3C(=O)C4CCCCC4C3=O)c2)cc1 (stereo not drawn)	4%	-12	18µM*	22%	u	4%
COc1cc(C(=O)NC(c2ccccc2Cl)c2cc(Cl)c3cccnc3c2O)cc(OC)c1OC (stereo not drawn)	x	-79*	-11%	x	x	u
CCN(C(=O)c1ccc(C(=O)N(CC)c2ccccc2C)cc1)c1ccccc1C	x	-4	-1%	x	x	9%[46.1 µM]
CC1Sc2ccc(S(=O)(=O)N3CCC(C(=O)N(C)Cc4ccccc4)CC3)cc2NC1=O (stereo not drawn)	-3%	-64*	-42%	u	u	-4%[46.1 µM]
SMILES	SARS PLpro yeast	HCMV inh	FMDV inh	HCV inhibitor	MARV entry inh	Lassa entry inh
COc1ccccc1CNC(=O)CC1N=C2c3ccccc3N=C(SCC(=O)Nc3ccc(F)cc3)N2C1=O (stereo not drawn)	x	35	22%	x	x	-9%[46.1 µM]
COc1ccc(NC(=O)C2Cc3c(-c4ccc(Cl)cc4)ccnc3O2)cn1 (stereo not drawn)	x	-82*	u	x	x	x
COc1cc(C2N(Cc3ccccc3)CCN2Cc2ccccc2)ccc1OC(C)=O	-2%	35	1%	0%	x	x
OC(CC#CCN1CCCCCC1)(c1ccccc1)C1CCCC1 (stereo not drawn)	2%	-34	-22%	-17%	x	x
CCCNC(=O)c1cc2c(c(-c3cccc(-c4ccc(F)cc4)c3)n1)[C@@H](CCO)N(S(=O)C(C)(C)C)C2 (stereo partly drawn)	x	-96*	u	x	x	x
Cc1c(C(=O)OCc2ccccc2)[nH]c2c1C(=O)CC(c1ccco1)C2 (stereo not drawn)	-3%	x	-26%	u	x	x
COc1ccc(S(=O)(=O)N(Cc2ccccc2)Cc2nc3ccccc3c(=O)[nH]2)cc1	2%	-100*	-7%	u	-11%	u
Cc1ccccc1NC(=O)c1cccc(S(=O)(=O)N2CCCCC2)c1	-8%	1	8%	0%	-13%[46.1 µM]	-6%
COC(=O)CC(Oc1c(C)n(C)c2ccccc2c1=O)c1ccccc1 (stereo not drawn)	x	x	x	x	-5%[14.2 µM]	x
COc1ccc(NC(=O)c2ccccc2SC)cc1OC	4%	10	30%	-8%	10%	12%
CC(C)(C)OC(=O)NCCCCCNC(=O)c1nc[nH]c1C(=O)NCc1ccc(CNC(=O)OC(C)(C)C)cc1	-10%	-95*	16µM*	8.9µM*	x	x
Cc1ccc(S(=O)(=O)NCc2ccc(C(=O)NCCc3cccc(C)c3)cc2)cc1	x	19	-14%	x	x	-2%[46.1 µM]
CCC1CCCCN1CCCNC(=O)c1ccc2c(c1)N(Cc1ccccc1F)C(=O)c1ccccc1S2(=O)=O (stereo not drawn)	x	-101*	-7%	x	u	u
O=C(Nc1cccc(-c2csc(Nc3ccc(Cl)cc3)n2)c1)c1cccc(C(F)(F)F)c1	-10%	-33	u	3.2µM*	x	x
CC(C)(C)C(=O)Nc1ccc(C(=O)N/N=C/c2ccccc2OC(=O)c2ccc(Cl)cc2)cc1	5%	-23	-2%	10µM*	u	u
Cc1ccc(Nc2c(-c3ccncc3)nc3ccc(C)cn23)cc1	x	11	-22%	x	9%[46.1 µM]	-9%[46.1 µM]
O=C(Nc1ccccc1)c1nc[nH]c1C(=O)N1CCN(c2ccccc2)CC1	8%	u	17%	-9%	x	x
Cc1cccc(CNC(=O)C(=O)Nc2ccccc2C)c1	x	-1	2%	x	3%[46.1 µM]	-7%[46.1 µM]
CSc1nnc(C(C)(C)C)c(=O)n1/N=C/c1ccc(C(C)C)cc1	-1%	-63*	7%	10%	-5%[46.1 µM]	-7%[46.1 µM]
